How the values were obtained:
Type in all cases: functional
[1] = target: Solute carrier family 2, facilitated glucose transporter member 1 (Homo sapiens) (UniProt P11166); test: ST_JUDE_LEISH: Cytotoxicity at 2uM final concentration against transgenic Leishmania Mexicana promastigotes LmGLUT1 that are glucose transport deficient and complemented with the human glucose transporter GLUT1. Activity is measured by DNA content using SYBR green in vitro
[2] = target: Hexose transporter 1 (Plasmodium falciparum) (UniProt O97467); test: ST_JUDE_LEISH: Cytotoxicity at 2uM final concentration against transgenic Leishmania Mexicana promastigotes LmPfHT that are glucose transport deficient and complemented with the Plasmodium falciparum hexose transporter. Activity is measured by DNA content using SYBR green in vitro
[3] = target: Glucose transporter (Leishmania mexicana) (UniProt O61059); test: ST_JUDE_LEISH: Cytotoxicity at 2uM final concentration against transgenic Leishmania Mexicana promastigotes LmGT2 that are glucose transport deficient and complemented with the L. Mexicana glucose transporter 2. Activity is measured by DNA content using SYBR green in vitro

Sequence of Solute carrier family 2, facilitated glucose transporter member 1 (Homo sapiens) (P11166 whole entry): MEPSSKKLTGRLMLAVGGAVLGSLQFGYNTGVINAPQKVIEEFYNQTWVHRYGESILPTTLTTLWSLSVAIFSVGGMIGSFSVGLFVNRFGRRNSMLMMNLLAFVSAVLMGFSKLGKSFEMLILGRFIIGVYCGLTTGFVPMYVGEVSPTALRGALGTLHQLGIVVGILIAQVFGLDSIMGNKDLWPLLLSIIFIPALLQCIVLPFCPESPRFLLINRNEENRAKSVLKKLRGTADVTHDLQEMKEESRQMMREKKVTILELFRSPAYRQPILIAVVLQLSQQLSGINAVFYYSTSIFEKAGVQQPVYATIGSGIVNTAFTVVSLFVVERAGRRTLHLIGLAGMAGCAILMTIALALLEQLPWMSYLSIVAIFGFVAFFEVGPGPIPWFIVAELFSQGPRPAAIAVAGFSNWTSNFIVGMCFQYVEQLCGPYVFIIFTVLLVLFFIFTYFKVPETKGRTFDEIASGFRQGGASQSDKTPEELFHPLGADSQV

SMILES | inhibition [1] [%] | inhibition [2] [%] | inhibition [3] [%]
CC(=O)Nc1ccc(NC(=O)c2cc(-c3cc(Cl)ccc3O)n[nH]2)cc1 | -0.41 | -0.51 | 2.29
COc1ccc2c(c1)Sc1ccccc1C(N1CCN(CCO)CC1)C2 (stereo not drawn) | 1.57 | 2.05 | 2.69
O=C(Cc1cccc(Cl)c1)N1CCc2cc3nccc(N4CCN5CCC[C@H]5C4)c3cc21 | 3.68 | 2.69 | 4.38
COc1cccc(CNC[C@@H](O)[C@H](Cc2ccccc2)NC(=O)c2cc(NC(C)C)cc(N3CCCCS3(=O)=O)c2)c1 | -0.22 | 1.05 | 0.68
CC(CN(C)C)C(=O)Nc1cccc(-c2ccc(-c3nc4ccccc4[nH]3)cc2)c1 (stereo not drawn) | 12.2 | 9.79 | 7.36
Cc1[nH]c(C)c(-c2ccc(OCc3ccccc3)cc2)c(=O)c1Br | 5.62 | 1.22 | -2.04
Cc1ccccc1NC(=O)C1CSCN1C(=O)OCc1ccccc1 (stereo not drawn) | -1.39 | -0.23 | -0.28
Cc1cccc2nc(-c3ccc(-c4ccc(NC(=O)C(C)CN(C)C)cc4)cc3)[nH]c12 (stereo not drawn) | 11.2 | 9.44 | 5.39
CC(=O)Nc1ncc(C(=O)Nc2cccc(-c3cccc(-c4nc5cc(F)ccc5[nH]4)c3)c2)s1 | 1.74 | 2.62 | 1.65
CCCCCCn1c(Sc2ccc(C#N)c([N+](=O)[O-])c2)nnc1-c1cccs1 | 5.52 | 6.91 | -0.09
CC(=O)Nc1ccc(S(=O)(=O)Nc2c(C)cc(Cc3cnc(N)nc3N)cc2C)cc1 | -0.22 | 0.02 | -0.69
Cc1cc2nc(-c3ccc(C(=O)NC4CCN(Cc5ccccc5)CC4)cc3)[nH]c2cc1C | 14.1 | 12.9 | 10.7
CN(C)CCNCc1ccc(-c2ccc3c(Nc4ccc(Oc5ccccc5)cc4)ccnc3c2)o1 | -1.6 | -1.01 | -0.02
COc1ccc2nc3cc(Cl)ccc3c(NCCCN3CCNCC3)c2c1 | 3.27 | 3.25 | 2.39
COc1ccc2c(=O)c(I)c(C)[nH]c2c1 | -1.2 | -1.12 | -3.12
N#Cc1c(N)nc(SCC(=O)Nc2cc(C(F)(F)F)ccc2Cl)c(C#N)c1-c1cccs1 | 1.06 | 0.77 | 0.5
COc1ccc2ncn(-c3ccc(C(N)=O)c(OCc4ccccc4C(F)(F)F)c3)c2c1 | -0.54 | -1.32 | -3.42
CCNc1cc(C(=O)N[C@@H](Cc2ccccc2)[C@H](O)CN[C@@H](C)c2cccc(OC)c2)cc(N2CCCC2=O)c1 | 3.36 | 2.81 | 3.09
N#Cc1ccc2c(c1)CCN(CCC1CCC(NC(=O)c3cc4cccc(Cl)c4[nH]3)CC1)CC2 (stereo not drawn) | 15.5 | 11.7 | 9.05
COc1ccc(CNC(=O)Nc2cc3cc(-c4ccc(CN5CCCC5)cc4)ccc3n3c(C)nnc23)cc1 | 2.37 | 0.34 | 0.89
CN1CCC(Oc2ccc(CN3CC[C@H](NC(=O)c4ccc(Cl)c(Cl)c4)C3)cc2Cl)C1 (stereo partly drawn) | 15.3 | 16 | 3.89
O=C(Nc1ccccc1)N(Cc1ccc(-c2ccc(CNCc3ccc4c(c3)OCO4)cc2)cc1)C1CCN(Cc2ccccc2)CC1 | 0.62 | -0.02 | -6.42
COc1ccccc1N1CCN(Cc2c(NC(C)=O)sc(C)c2C)CC1 | 0.73 | 0.56 | 1.44
Cn1nccc1C(=O)NCCNCc1cccc(-c2cccc(-c3nc4cc(C(F)(F)F)ccc4[nH]3)c2)c1 | 2.84 | 1.83 | 0.31

SMILES | inhibition [1] [%] | inhibition [2] [%] | inhibition [3] [%]
NC1CCN(Cc2ccc(-c3cccc(-c4nc5ccccc5[nH]4)c3)cc2)C1 (stereo not drawn) | 5.49 | 5.29 | 5.76
Cc1cccc2nc(-c3ccc(-c4ccc(CNCc5cnn(-c6ccccc6)n5)cc4)s3)[nH]c12 | -1.78 | -1.57 | -1.83
COc1cc(NC(=O)N2CCOC(CCN3CCC(c4ccccc4)CC3)(c3ccc(Cl)c(Cl)c3)C2)cc(OC)c1OC (stereo not drawn) | 3.7 | 2.95 | 1.05
O=[N+]([O-])c1ccc(/C=N/O)nc1 | 88.1 | 91.2 | 84.6
Cc1nc(N)nc(N)c1-c1ccc2ccccc2c1 | -1.96 | -1.02 | -2.1
Cc1ccc(NC(=O)Nc2ccc(I)c(OCCN(C)C)c2)cc1Cl | 10.6 | 7.2 | 5.01
c1ccc2c(CNCCCN3CCN(CCCNCc4c5ccccc5cc5ccccc45)CC3)c3ccccc3cc2c1 | 10.3 | 4 | 0.34
Cc1cccc(C)c1OC(=O)CSc1nnc(-c2ccccc2O)o1 | 1.32 | 2.43 | 1.28
C[C@@H](CC1CCCCC1)OC(=O)N(C)[C@H]1CCN(C#N)C1 | 14 | 8.54 | 8.86
Cc1ccc(NC(=O)Nc2ccc(Cl)c(C(F)(F)F)c2)cc1-c1ccc(C(=O)Nc2ccncc2)cc1 | 3.55 | 2.27 | 3.98
CN(C(=O)c1snnc1-c1ccccc1)C1CCN(CCCCCNC(=O)/C=C/c2ccc(Cl)c(Cl)c2)CC1 | 3.47 | 0.39 | 3.46
O=C(Nc1cccc(C2=NCCCN2)c1)Nc1cccc(C2=NCCCN2)c1 | 2.31 | 1.94 | 0.46
Cc1nc(-c2nc(NCc3ccncc3)ncc2-c2ccsc2)sc1C | -1.32 | -0.89 | 0.31
CCCCCC(C)C(C)c1cc(O)c2c(c1)OC(C)(C)CC2c1cc[n+]([O-])cc1 (stereo not drawn) | 3.19 | 4.07 | 4.64
C=CCc1c(C(=O)NCC23CC4CC(CC(C4)C2)C3)nc2ccccc2c1O | -2.74 | 0.27 | 3.24
Cc1onc(-c2c(Cl)cccc2Cl)c1C(=O)N1CCc2cc3nccc(N4CCN5CCC[C@H]5C4)c3cc21 | 3.46 | 4.46 | 5.26
Cc1[nH]c(C)c(-c2ccc(OCc3cc(F)cc(F)c3)nc2)c(=O)c1Br | 3.26 | 5.62 | 0.58
CN(C)CCNCc1cccc(-c2ccc3c(Nc4cc(O)c(Cl)cc4F)ccnc3c2)c1 | 3.57 | 5.09 | 3.04
COc1ccc2nccc(NC(=O)C3(O)CCC(NCc4ccc5c(c4)NCCS5)CC3)c2n1 (stereo not drawn) | 15 | 22.5 | 7.11
C=CCOC(=O)N1CCC(CNCc2cccc(-c3ccc(-c4nc5cccc(C)c5[nH]4)cc3)c2)C1 (stereo not drawn) | 6.3 | 8.62 | 9.02
N#Cc1ccc2[nH]cc(C(=O)CCCCCN(Cc3ccccc3)Cc3ccccc3)c2c1 | 0.31 | -2.35 | -0.24
O=C1OC2(CN1CC1CCN(Cc3ccc(-n4ccnc4)cc3)C1)c1ccccc1-c1ccccc12 (stereo not drawn) | 4.6 | 5.24 | 2.86
Cc1cccc2nc(-c3ccc(-c4ccc(CN5CCC(C(N)=O)CC5)cc4)cc3)[nH]c12 | 6.51 | 5.37 | 5.21
CCOc1ccc(NC(=O)c2ccc(CN3CCCN(Cc4cccc(O)c4)CC3)cc2)cc1 | 3.91 | 3.89 | 4.11

SMILES | inhibition [1] [%] | inhibition [2] [%] | inhibition [3] [%]
CC(=O)N(C)C1CCN(Cc2cccc(-c3ccc(-c4nc5cc(F)ccc5[nH]4)cc3)c2)C1 (stereo not drawn) | 3.46 | 2.4 | 3.15
CN(C)C(=O)c1cccc(COc2ccc(N3C(N)=NC(N)=NC3(C)C)cc2Cl)c1 | 1.73 | 1.77 | -0.58
COc1ccc(Cc2cccc(C(C(=O)NCc3cc(Cl)cc(Cl)c3)N3CCN(C)CC3)c2)cc1 (stereo not drawn) | -1.02 | -1.26 | 0.4
Cc1cc(CN2CC[C@H](NC(=O)c3ccc(Cl)c(Cl)c3)C2)ccc1OC1CCN(Cc2ccccc2)CC1 | 11 | 8.06 | 8.04
CCNc1cc(C(=O)N[C@@H](Cc2ccccc2)[C@H](O)CNC(CC)c2cccc(Cl)c2)cc(N2CCCC2=O)c1 (stereo partly drawn) | 3.51 | -0.75 | 3.68
O=C(NCCCCN1CCC(c2c[nH]c3ccc(-c4ccccc4)cc23)CC1)c1ccc(-c2ccccc2)cc1 | 5.96 | 4.21 | 5.24
CC(C)N(Cc1cnc2nc(N)nc(N)c2n1)c1ccc(Cl)c(Cl)c1 | 1.77 | 1.12 | 1.16
CNCc1cccc2nc(-c3ccc(Cc4cc(Cl)ccc4OCC(C)C)o3)[nH]c12 | 4.31 | 2.61 | 3.52
CCc1cn2c3c(cc(C(=O)N[C@@H](Cc4cc(F)cc(F)c4)[C@H](O)CNC4CCCCC4)cc13)N(C)S(=O)(=O)CC2 | 0.79 | 0.2 | -2.62
COc1ccc2nccc([C@@H](O)CN3CCC(NCc4ccc5c(c4)NC(=O)CO5)CC3)c2c1 | 1.26 | 1.94 | 1.91
CC(=O)c1ccc2cc(C(=O)NC3CCC(CCN4CCc5ccc(-c6noc(C)n6)cc5CC4)CC3)[nH]c2c1 (stereo not drawn) | -0.19 | -0.01 | -2.09
c1ccc(CSC2=NNC(c3ccccn3)S2)cc1 (stereo not drawn) | 0.82 | 3.23 | 2.48
COc1cccc(C(=O)C2CC2CN(C)CC(O)c2cc(C)c(OC)cc2C)c1 (stereo not drawn) | 1.05 | -1.24 | 0.15
CCc1c(C)nc(-n2nc(C)cc2NC(=O)c2ccc(OC)cc2OC)[nH]c1=O | 30.4 | 31.7 | 8.75
Cc1ccc(-c2nc3cc(NC(=O)c4ccc([N+](=O)[O-])o4)ccc3o2)cc1Cl | 77 | 85.3 | 68.1
NC1CCN(CCc2ccc(NS(=O)(=O)c3cccc4ccccc34)cc2)CC1 | -0.69 | -3.38 | 0.61
COc1ccc(N2CCN(CCCCNC(=O)c3ccc(NC(=O)c4ccc(Cl)cc4)cc3)CC2)c(OC)c1 | 9.13 | 8.66 | 8.5
CC(C)(C)c1ccc(NC(=O)c2ccc(CN3CCCN(Cc4ccsc4)CC3)cc2)cc1 | 9.06 | 10.4 | 11.9
COc1ccc(NC(=O)NC2CCN(c3ccnc4cc(Cl)ccc34)CC2)cc1 | 3.93 | 1.61 | 0.02
Fc1ccc(COc2ccc(Nc3ncnc4ccc(I)cc34)cc2Cl)cc1 | 20.3 | 5.02 | 1.83
O=c1cc(NCCC(CNCCc2ccccc2)NCc2cc(Br)cc(Br)c2)[nH]c2ccccc12 (stereo not drawn) | -5.14 | -3.71 | 2.71
O=c1cc(NCCCNCc2cccc(C(F)(F)F)c2Cl)[nH]c2ccccc12 | 3.39 | 3.63 | 2.75
O=C(Nc1ccc2ccccc2n1)c1ccccc1-c1ccccc1 | -0.59 | 2.19 | -0.78

Source: ChEMBL document CHEMBL3433997, “St. Jude Leishmania screening dataset” (2016)
